Measured values published in PubChem BioAssay AID624483 (NMMLSC, 2012).
Where “and” joins values, the source holds several entries; their conditions need not be identical. Identical values can stand only once. The campaign covered roughly 360,000 compounds. About 11,000 (3.1%) were called active. Another 2% or so got no clear call; they are omitted. What follows is part of a selection rich in actives, with near analogues and random picks from the rest. A number with no mark means an inactive call. No stated cut-off is given here; in the data, active means fluorescence intensity above about 16000; inconclusive means no clear call, values can overlap the other calls; inactive means below that.

Test: compound fluorescence in toxin protease inhibitor counterscreen, primary screen, artefact control for toxin protease inhibitor project, biochemical, multiplex microsphere, HTS (AID 624483)
Settings: compound autofluorescence counterscreen, microsphere flow cytometry; hits give high values

Row | Compound | fluorescence intensity
1 | COCCNC(=O)c1cc2c(Br)ccc(Br)c2nc1N | 4280
2 | CCOc1ccc(NC(=O)Nc2ccc(N(C)C(C)=O)cc2)cc1 | 4350
3 | CNc1cncc(-c2ccc(NS(C)(=O)=O)cc2)n1 | 3500
4 | Cn1ncc(Br)c1C(=O)NCc1cccs1 | 23700 (active)
5 | O=c1c2ccccc2ncn1/N=C/c1ccccc1 | 3940
6 | O=C(c1ccco1)N1CCN(C(=S)Nc2cc(F)cc(F)c2)CC1 | 5420
7 | COc1ccc(NC(=S)N2N=CCC2c2ccccc2)cc1 (stereo unspecified) | 22400 (active)
8 | Cc1ccc(Nc2c(F)c(F)c(F)c(F)c2C(=O)O)c(C)c1 | 3820
9 | Cc1nn(-c2ncc(C(F)(F)F)cc2Cl)c(=O)n1-c1ccccc1 | 2340
10 | Cc1ccc(-c2cnc(C(O)c3cc(Cl)cc(Cl)c3)[nH]2)cc1 (stereo unspecified) | 2960
11 | CCCc1cc(=O)oc2c(C)c(OCC(=O)Nc3ccccn3)ccc12 | 4420
12 | Cc1ccc(NC(=O)C2(N3CCC3=O)CCCCC2)cc1 | 2510
13 | Cc1cc2oc3ccc(NCCC4CCCN4C)cc3c(=O)c2cc1C (stereo unspecified) | 5120
14 | COc1cccc(OCCOc2cccc(/C=N/n3cnnc3)c2)c1 | 23900 (active)
15 | CC1=C(C(=O)OCC2CCCCC2)C(c2ccc(F)cc2)NC(=O)N1 (stereo unspecified) | 3520
16 | COc1ccc(C2=NS(=O)(=O)N(C)C(C(=O)N3CCCCC3)=C2)cc1 | 5200
17 | COC(=O)C1C(=O)NCC1c1ccc(C)cc1 (stereo unspecified) | 15900
18 | Cc1ccccc1CS(=O)(=O)CC1(O)CCN(C(=O)c2cccc(C(F)(F)F)c2)CC1 | 20100 (active)
19 | CCOc1cccc(-c2nnc(SCC(=O)NC3CC3)n2C)c1 | 5480
20 | CCOc1ccc(N(CC(=O)Nc2cccc(OC)c2)S(C)(=O)=O)cc1 | 4460
21 | Cc1ccc(C(NC(=O)C2CCN(CCOc3ccc(Cl)cc3Cl)CC2)c2ccccn2)cc1 (stereo unspecified) | 3690
22 | COc1cccc(-c2nc3nc(C)cc(C)n3c2NC2CCCCC2)c1 | 7480
23 | CCOC(=O)C1(C)CCCN(C(=O)c2ccc(N(C)C)cc2)C1 (stereo unspecified) | 9620
24 | CN(CC(=O)NC1CCN(Cc2ccccc2)CC1)S(=O)(=O)c1ccc(Cl)s1 | 4220

Row | Compound | fluorescence intensity
25 | Cc1cc(OC(C)C(=O)NC2CC(C)(C)NC(C)(C)C2)c2c(C)cc(=O)oc2c1 (stereo unspecified) | 6440
26 | CCc1ccc(C(=O)COC(=O)c2ccco2)cc1 | 5070
27 | COCCOC(=O)C1=C(C)NC(=O)NC1c1cc2c(cc1Br)OCO2 (stereo unspecified) | 3890
28 | O=C(Cc1cccs1)N1CCCC(c2nc(-c3ccc(S(=O)(=O)N4CCCC4)cc3)no2)C1 (stereo unspecified) | 16600 (active)
29 | COc1ccc(C2=Nc3ccccc3NC(=O)C2N(C(=O)c2cc3ccccc3[nH]2)c2ccccc2)cc1 (stereo unspecified) | 6050
30 | O=C(O)C(=Cc1ccccc1[N+](=O)[O-])c1ccccc1 | 3020
31 | COC(=O)c1ccc(C(=O)OC)c(NC(=S)N2CCN(c3cc(Cl)ccc3C)CC2)c1 | 2510
32 | COc1ccc(-c2csc(Nc3cccc(C)n3)n2)cc1OC | 3770
33 | NS(=O)(=O)c1ccc(CCNC(=O)c2ccc(Cl)c(S(=O)(=O)N3CCCCCC3)c2)cc1 | 4250
34 | c1ccc(C2CNCc3c2ccc2ccccc32)cc1 (stereo unspecified) | 10400
35 | Cn1cc(CCC(=O)NCc2ccc3c(c2)OCO3)c2ccccc21 | 22500 (active)
36 | CCCNC(=O)C1(C)CCN(C(=O)c2ccccc2OC(F)(F)F)C1 (stereo unspecified) | 3700
37 | O=C(Nc1ccc(C(=O)N2CCOCC2)cc1)Nc1cccc(C(F)(F)F)c1 | 6040
38 | Cc1ccc(CN2C(=O)N/C(=C/c3cc(C)n(-c4ccccn4)c3C)C2=O)cc1 | 9250
39 | O=C1/C(=C/c2ccc3c(c2)OCO3)Oc2cc(OCC(=O)N3CC(O)C[C@H]3C(=O)O)ccc21 (stereo partly specified) | 5670
40 | Cc1ccc(C(=O)N2CCCC2)c(F)c1F | 24700 (active)
41 | COC(=O)c1sccc1NS(=O)(=O)c1ccc(F)cc1F | 3170
42 | O=S(=O)(N1CCOCC1)N1CCN(c2ccccc2F)CC1 | 6290
43 | O=C(COC(=O)c1ccc(Cl)nc1)NCc1cccs1 | 4330
44 | CCOc1ccc(NC(=O)CC2NCCNC2=O)cc1 (stereo unspecified) | 4570
45 | NC(=O)CSc1c[nH]c2ccccc12 | 20300 (active)
46 | Cn1c2c(c(=O)n(C)c1=O)[C@@H]1c3c(ccc4ccccc34)OC[C@@H]1CO2 | 3510
47 | COC(=O)CNC(=O)c1ccc2c(c1)S(=O)(=O)c1ccccc1C2=O | 2970
48 | CCOc1ccc(NC(=O)CCNC(=O)c2ccc(Br)cc2)cc1 | 3030

Row | Compound | fluorescence intensity
49 | COc1ccc(C(C#N)=C2C=CC(=NO)c3ccccc32)cc1 | 5680
50 | CCCc1cc(=S)n2c([nH]c3ccccc32)c1C#N | 3240
51 | Cc1ccccc1S(=O)(=O)N1[C@@H](c2cccc(Cl)c2)C(C(=O)OC(C)(C)C)=CC[C@H]1c1ccc(Cl)cc1 | 4430
52 | COc1ccc(CCNC2=CC(=O)CC(C)(C)C2)cc1 | 3550
53 | COc1ccccc1Oc1ccc(S(=O)(=O)Nc2cccnc2)cc1 | 21600 (active)
54 | Cc1cccc(C)c1NC(=O)CN1CCN(c2ccc(F)cc2)CC1 | 5760
55 | COc1ccc(N2CC(C)Cn3c2nc2c3c(=O)n(Cc3ccccc3F)c(=O)n2C)c(OC)c1 (stereo unspecified) | 5760
56 | Nc1cccc(-c2cncc(N3CCN(Cc4ccccn4)CC3)n2)c1 | 3020
57 | Cc1ccccc1-c1nc(NC(C)C)nc2cc(-c3ccccc3)sc12 | 2960
58 | Cc1nc2nc(C)c(CCC(=O)N3CCC4(CC3)OCCO4)c(C)n2n1 | 8020
59 | CCC(CC)C(=O)N1CCN(c2cccc(C)c2C)CC1 | 2200
60 | Cc1ccccc1-c1ccc(Nc2ccc(C(=O)N3CCOCC3)cc2)nn1 | 16400 (active)
61 | CCC(CC)C(=O)Nc1cccc(C(=O)N2CCCC2)c1 | 9330
62 | NC(c1csc(NC(=O)Nc2ccccc2Oc2ccccc2)n1)c1ccccc1Cl (stereo unspecified) | 3590
63 | Cc1cc(C)n(-c2c(F)c(F)c(COC(=O)c3ccccc3)c(F)c2F)n1 | 3060
64 | O=C(NCCC(=O)N1O[C@@H]2C=C[C@H]1C2)OCC1c2ccccc2-c2ccccc21 | 3360
65 | OC(c1ccccc1)(c1ccccc1)C1CCN(CCCOc2ccccc2)CC1 | 6640
66 | Cc1oc(-c2cccc(Cl)c2)[n+]([O-])c1C | 3960
67 | COc1ccc(OC(C)C(=O)Nc2cccnc2)cc1 (stereo unspecified) | 23000 (active)
68 | Cc1ccc(CSc2nnc(-c3cnccn3)n2C)cc1 | 4420
69 | CCCCOc1ccc(CSC(=N)N)cc1[N+](=O)[O-] | 2600
70 | CC(=O)c1ccc(NC(=O)CSc2nc3ccccc3c(=O)n2CCCN2CCOCC2)cc1 | 3650
71 | CCOCCCN1C(=O)CN(C2CCCCC2)C(=O)C1c1ccc(OCC)c(OC)c1 (stereo unspecified) | 15500
72 | COc1ccc(NC(=O)NCCN2CCN(c3ccc(C)cc3)CC2)c(Cl)c1 | 3770

Row | Compound | fluorescence intensity
73 | CCS(=O)(=O)C1=NSC2=NC(=O)/C(=C\c3ccc(OS(=O)(=O)c4ccccc4)cc3)C(=N)N21 | 4230
74 | Nc1nc2cc(Cl)ccc2n1N | 6290
75 | COC(=O)c1ccc2c(=O)n(CCN3CCOCC3)c(SCC(=O)Nc3cccc(OC)c3)nc2c1 | 5360
76 | COc1cccc(-c2cnc3c(NC(C)=O)cc(-c4cccc(NC(C)=O)c4)cn23)c1 | 3610
77 | CC1(C(=O)NS(=O)(=O)Cc2cccc(Cl)c2)CCN1C(=O)Cc1ccccc1 (stereo unspecified) | 3480
78 | Cc1cccc(NC(=O)c2ccc3nsnc3c2)c1C | 2560
79 | CCOC(=O)c1cc(NC(=O)c2cccnc2)cc(C(=O)OCC)c1 | 24800 (active)
80 | Cc1ccc(S(=O)(=O)Nc2ccc3ncccc3c2)cc1 | 22700 (active)
81 | COc1ccc(S(=O)(=O)NC(=O)C2(C)CCN2C(=O)COc2ccc(Cl)cc2)cc1 (stereo unspecified) | 3840
82 | CCc1nc2c(OCc3cccc(OC)c3)cccn2c1N(C)C(=O)C(C)C | 4100
83 | CCOC(=O)[C@]12CCCC=C1N(Cc1ccc(Cl)cc1Cl)C(=O)[C@H](CC(=O)N1CCCCC1)C2 | 6000
84 | CCc1nc2c(OCCOc3ccccc3)cccn2c1N(C=O)Cc1ccc(OC)cc1 | 3280
85 | CC(C)COc1ccc(C(=O)NNC(=O)CCC(=O)c2cccs2)cc1 | 4110
86 | COc1ccc(-c2nc3cnccn3c2NC2CCCCC2)cc1-c1cccc(Cl)c1 | 6580 and 3860
87 | O=C(COC(=O)CCc1nc2ccccc2c(=O)[nH]1)Nc1ccc(N2CCOCC2)cc1 | 4110
88 | CC(OC(=O)CN1C(=O)C2CCCCC2C1=O)C(=O)Nc1ncc(Cl)cc1Cl (stereo unspecified) | 23500 (active)
89 | Cc1ccc(N2C(=O)C3C(c4ccccc4)(C2=O)C3(c2ccccc2)c2ccccc2)cc1 (stereo unspecified) | 22200 (active)
90 | O=C(CNC(=O)c1cc2c(s1)CCC2)Nc1ccccc1Br | 24100 (active)
91 | CCOc1cccc(=O)c2c(C)n(CC3CCCO3)c(C)c12 (stereo unspecified) | 22100 (active)
92 | CCOc1cc(C)c(Cl)cc1S(=O)(=O)n1nnc2ccccc21 | 10500
93 | O=C(Nc1ccc(Cl)cn1)c1cnn2cccnc12 | 4840
94 | CC(C)Cn1c(CN(Cc2ccccc2)Cc2ccccc2)nc2c1c(=O)n(C)c(=O)n2C | 5910
95 | CC(C)(C)NS(=O)(=O)c1ccc(NC(=O)NC2CCCCC2)cc1 | 17000 (active)
96 | COc1ccc(-c2nc3cc(C)ccn3c2NC2CCCCC2)cc1SC1CCCCC1 | 20700 (active) and 26600 (active)
